# From PubChem BioAssay (NCI)
# This is part of a sample that, as a whole, favours compounds with a hit. Of some 79,000 tested, about 15% had one in any assay. Unmarked numbers belong to inactive results. Active and inactive are the calls of the source. Rule as the data show it: active = growth inhibition above about 70%; inactive = the rest.
# Assay: NCI Yeast Anticancer Drug Screen. Data for the mlh1 rad18 strain (AID 175)
# Settings: S. cerevisiae mlh1 rad18 strain growth inhibition; at 50.0 µM (retest, dose inferred, filed as 5.0); active compounds read high
# Procedure, shortened: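 Inhibition values reflect reduced growth of mutant yeast versus vehicle-treated controls following compound exposure; the mutations affect DNA damage repair.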
row,Structure (SMILES),growth inhibition
1,Oc1ccc2oc3ccccc3c2c1,94% (active)
2,O=C(O)Cc1cc(I)c(Oc2ccc(O)c(I)c2)c(I)c1,97% (active)
3,O=C(O)/C(=C\c1ccc(Cl)cc1)c1ccc(C(F)(F)F)cc1[N+](=O)[O-],93% (active)
4,Fc1ccc(NC(=S)SCc2ccccc2)cc1,15%
5,CN(C)c1ccccc1CC(c1c[nH]c2ccccc12)c1c[nH]c2ccccc12,87% (active)
6,O=C(c1ccccc1)N1CCN(c2cccc(Cl)c2)CC1,12%
7,[C-]#[N+]C(C)(c1ccccc1)c1ccccc1,76% (active)
8,Nc1ccccc1[S][Sn]([c]1ccccc1)([c]1ccccc1)[c]1ccccc1,99% (active)
9,O=C1C(Cl)=C(Cl)C(=O)c2cc(Cl)c(Cl)cc21,97% (active)
10,CCCCCCCNC1CCCc2cc(OC)ccc21 (stereo not drawn),60%
11,NCCc1ccc2oc3cc(=O)c4ccccc4c-3nc2c1,41%
12,C/C=C/c1cc2c(cc1O)CC[C@@H]1[C@@H]2CC[C@]2(C)[C@@H](O)CC[C@@H]12,97% (active)
13,c1ccc(SSc2ccccn2)nc1,99% (active)
14,COC1=C2C[C@@H](C)C[C@@H](OC)[C@@H](O)[C@H](C)/C=C(\C)[C@@H](OC(N)=O)[C@H](OC)/C=C\C=C(/C)C(=O)NC(=CC1=O)C2=O,85% (active)
15,NCc1ccccc1-c1c2nc(c(-c3ccccc3CN)c3ccc([nH]3)c(-c3ccccc3CN)c3nc(c(-c4ccccc4CN)c4ccc1[nH]4)C=C3)C=C2,84% (active)
16,Cc1cc(C)n2nc(N)c(C#N)c2c1C#N,7%
17,CC(=O)OCC1OC(n2c(O)c(N=NC(N)=S)c3ccc([N+](=O)[O-])cc32)C(OC(C)=O)C1OC(C)=O (stereo not drawn),68%
18,CC1(c2cccs2)C(C#N)(C#N)C1(C#N)C#N,47%
19,O=C1C=CC(=O)N1C12CC3CC(CC(C3)C1)C2,99% (active)
20,C(=C/c1cnnc2ccccc12)/c1ccccn1,42%

row,Structure (SMILES),growth inhibition
1,COc1ccc2c(c1)C1(C)CCCC(C)(C(=O)O)C1CC2 (stereo not drawn),98% (active)
2,CCN(CC)c1ccc(N=Nc2ccc(Br)cn2)c(O)c1,77% (active)
3,O=[N+]([O-])c1cc(NC(=S)SCc2ccccc2)ccc1Cl,99% (active)
4,C(=C/c1ccnc2ccccc12)/c1cccs1,94% (active)
5,O=P1(O)c2ccccc2CS(=O)(=O)Cc2ccccc21,43%
6,CN1C(Cl)=NS(=O)(=O)c2ccccc21,25%
7,O=C1C=CC(=O)N1c1ccc(Cl)cc1,99% (active)
8,CC(C)CC(C(=O)SCC(C)N1CCCC1)c1ccccc1 (stereo not drawn),37%
9,CC(C)OC(=O)c1ccc(CCC2=CC(=O)C=CC2=O)cc1,98% (active)
10,Cc1ccnc2[nH]c3ccccc3c(=O)c12,99% (active)
11,COc1cc(/C=C/C(=O)c2ccc(O)c(OC)c2)ccc1O,31%
12,CC12C=CC(=O)C=C1CCC1C3CCC(O)(C(=O)CO)C3(C)CC(O)C12F (stereo not drawn),79% (active)
13,O=Cc1ccc2c(c1)CC1(C2)Cc2ccc3c(c2C1)CCC3 (stereo not drawn),74% (active)
14,C[N+](C)(C)CC(=O)N/N=C(\C(=O)NC1=C(Cl)C(=O)c2ccccc2C1=O)C(C#N)c1nc(-c2ccc([N+](=O)[O-])cc2)cs1 (stereo not drawn),97% (active)
15,NC(=O)CC1CCC(c2ccccc2)CC1 (stereo not drawn),-31%
16,O=C(CC(C[N+](=O)[O-])c1ccc2c(c1)OCO2)c1ccccc1 (stereo not drawn),9%
17,CC(=O)OCCCCCCCCCCCCCCO,98% (active)
18,CCOC(=O)c1sc(N/N=C2\NC(=O)/C(=C/c3ccc([N+](=O)[O-])cc3)S2)nc1C,92% (active)
19,O=C1OC(c2ccc3c(c2)OCO3)Sc2ccccc21 (stereo not drawn),27%

# Same assay, conditions: S. cerevisiae mlh1 rad18 strain growth inhibition; at 50.0 µM; active compounds read high
row,Structure (SMILES),growth inhibition
1,Oc1ccc2oc3ccccc3c2c1,94.5% (active)
2,O=C(O)Cc1cc(I)c(Oc2ccc(O)c(I)c2)c(I)c1,89.7% (active)
3,O=C(O)/C(=C\c1ccc(Cl)cc1)c1ccc(C(F)(F)F)cc1[N+](=O)[O-],98.2% (active)
4,Fc1ccc(NC(=S)SCc2ccccc2)cc1,78.2% (active)
5,CN(C)c1ccccc1CC(c1c[nH]c2ccccc12)c1c[nH]c2ccccc12,82% (active)
6,O=C(c1ccccc1)N1CCN(c2cccc(Cl)c2)CC1,16.3%
7,[C-]#[N+]C(C)(c1ccccc1)c1ccccc1,94.4% (active)
8,Nc1ccccc1[S][Sn]([c]1ccccc1)([c]1ccccc1)[c]1ccccc1,98.3% (active)
9,O=C1C(Cl)=C(Cl)C(=O)c2cc(Cl)c(Cl)cc21,87.8% (active)
10,CCCCCCCNC1CCCc2cc(OC)ccc21 (stereo not drawn),71.2% (active)
11,NCCc1ccc2oc3cc(=O)c4ccccc4c-3nc2c1,80.8% (active)
12,C/C=C/c1cc2c(cc1O)CC[C@@H]1[C@@H]2CC[C@]2(C)[C@@H](O)CC[C@@H]12,86.7% (active)
13,c1ccc(SSc2ccccn2)nc1,99.5% (active)
14,COC1=C2C[C@@H](C)C[C@@H](OC)[C@@H](O)[C@H](C)/C=C(\C)[C@@H](OC(N)=O)[C@H](OC)/C=C\C=C(/C)C(=O)NC(=CC1=O)C2=O,90% (active)
15,NCc1ccccc1-c1c2nc(c(-c3ccccc3CN)c3ccc([nH]3)c(-c3ccccc3CN)c3nc(c(-c4ccccc4CN)c4ccc1[nH]4)C=C3)C=C2,76.2% (active)
16,Cc1cc(C)n2nc(N)c(C#N)c2c1C#N,62%
17,CC(=O)OCC1OC(n2c(O)c(N=NC(N)=S)c3ccc([N+](=O)[O-])cc32)C(OC(C)=O)C1OC(C)=O (stereo not drawn),61.3%
18,CC1(c2cccs2)C(C#N)(C#N)C1(C#N)C#N,98.5% (active)
19,O=C1C=CC(=O)N1C12CC3CC(CC(C3)C1)C2,90.7% (active)
20,C(=C/c1cnnc2ccccc12)/c1ccccn1,38.4%

row,Structure (SMILES),growth inhibition
1,COc1ccc2c(c1)C1(C)CCCC(C)(C(=O)O)C1CC2 (stereo not drawn),99.5% (active)
2,CCN(CC)c1ccc(N=Nc2ccc(Br)cn2)c(O)c1,97.2% (active)
3,O=[N+]([O-])c1cc(NC(=S)SCc2ccccc2)ccc1Cl,99.2% (active)
4,C(=C/c1ccnc2ccccc12)/c1cccs1,98.2% (active)
5,O=P1(O)c2ccccc2CS(=O)(=O)Cc2ccccc21,-42.8%
6,CN1C(Cl)=NS(=O)(=O)c2ccccc21,8.95%
7,O=C1C=CC(=O)N1c1ccc(Cl)cc1,92% (active)
8,CC(C)CC(C(=O)SCC(C)N1CCCC1)c1ccccc1 (stereo not drawn),59.2%
9,CC(C)OC(=O)c1ccc(CCC2=CC(=O)C=CC2=O)cc1,79.2% (active)
10,Cc1ccnc2[nH]c3ccccc3c(=O)c12,77.7% (active)
11,COc1cc(/C=C/C(=O)c2ccc(O)c(OC)c2)ccc1O,6.6%
12,CC12C=CC(=O)C=C1CCC1C3CCC(O)(C(=O)CO)C3(C)CC(O)C12F (stereo not drawn),2.15%
13,O=Cc1ccc2c(c1)CC1(C2)Cc2ccc3c(c2C1)CCC3 (stereo not drawn),84.8% (active)
14,C[N+](C)(C)CC(=O)N/N=C(\C(=O)NC1=C(Cl)C(=O)c2ccccc2C1=O)C(C#N)c1nc(-c2ccc([N+](=O)[O-])cc2)cs1 (stereo not drawn),78.7% (active)
15,NC(=O)CC1CCC(c2ccccc2)CC1 (stereo not drawn),41.8%
16,O=C(CC(C[N+](=O)[O-])c1ccc2c(c1)OCO2)c1ccccc1 (stereo not drawn),45.1%
17,CC(=O)OCCCCCCCCCCCCCCO,4.25%
18,CCOC(=O)c1sc(N/N=C2\NC(=O)/C(=C/c3ccc([N+](=O)[O-])cc3)S2)nc1C,96.2% (active)
19,O=C1OC(c2ccc3c(c2)OCO3)Sc2ccccc21 (stereo not drawn),25.8%
